Experimental data reported in PubChem BioAssay.
Activity calls are given as the source filed them.

How the values were obtained:
Albumin (Bos taurus) = Albumin (Bos taurus) (UniProt P02769); experiment: bovine serum albumin binders on microarray, profiling panel, artefact control for SMM control protein annotation, biochemical, small-molecule microarray, Alexa647 label, 635/667 nm fluorescence (AID 1118); conditions: BSA-A647 binding, fluorescence 635 nm, higher = more signal;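 also: score merges 667 nm emission intensity and signal-to-noise per printed compound spot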
Chain of Albumin (Bos taurus) (P02769 whole entry, looked up): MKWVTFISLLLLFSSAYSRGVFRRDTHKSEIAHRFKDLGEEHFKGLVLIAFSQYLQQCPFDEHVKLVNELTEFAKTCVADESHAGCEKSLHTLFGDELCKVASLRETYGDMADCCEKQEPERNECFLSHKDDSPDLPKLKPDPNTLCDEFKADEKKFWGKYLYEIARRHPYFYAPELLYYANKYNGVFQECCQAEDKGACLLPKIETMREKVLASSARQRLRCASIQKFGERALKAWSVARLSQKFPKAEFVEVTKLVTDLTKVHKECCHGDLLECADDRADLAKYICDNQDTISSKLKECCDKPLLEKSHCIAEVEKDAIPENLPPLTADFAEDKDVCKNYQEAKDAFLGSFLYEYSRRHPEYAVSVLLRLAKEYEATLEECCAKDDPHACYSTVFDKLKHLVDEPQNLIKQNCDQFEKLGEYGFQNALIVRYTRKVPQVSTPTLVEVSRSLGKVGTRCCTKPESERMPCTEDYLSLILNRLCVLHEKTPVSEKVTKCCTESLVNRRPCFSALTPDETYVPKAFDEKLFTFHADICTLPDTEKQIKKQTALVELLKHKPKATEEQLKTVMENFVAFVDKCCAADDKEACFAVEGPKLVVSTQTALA

[1] = small-molecule microarray binders of probe aXIP, primary screen, biochemical, NeuroSMM set, 635/667 nm fluorescence (AID 1119); conditions: higher = more signal, called active from +8 up or from −8 down;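 also: probe is the protein aXip251-270 applied at 1 µg/mL to compound-printed slides; binding of probe to printed compounds measured as 667 nm fluorescence plus signal to noise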
[2] = small-molecule binders of probe aNOTCH3, primary screen, biochemical, small-molecule microarray, 635/667 nm fluorescence (AID 1120); conditions: higher = more signal;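 also: probe is a biotin-tagged antibody raised against NOTCH3 rather than NOTCH3 protein; score merges spot fluorescence near 667 nm with spot signal to noise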
[3] = small-molecule binders of probe aNOTCH2, primary screen, biochemical, small-molecule microarray, 635/667 nm fluorescence (AID 1121); conditions: higher = more signal;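 also: score merges feature fluorescence read at 667 nm with its signal to noise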
[4] = target: Carbonic anhydrase 2 (Homo sapiens) (UniProt P00918); experiment: CAII small-molecule binders, profiling panel, biochemical, small-molecule microarray, Alexa647-labelled CAII (AID 1122); conditions: CAII-A647 binding fluorescence, higher = more signal
[5] = COS7 lysate on small-molecule microarray, probe aHis, 635 nm (AID 1123); conditions: COS7 cell lysate, fluorescence, higher = more signal;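 also: z-score combines 667nm fluorescence intensity with signal-to-noise per printed compound spot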
[6] = compound binding in COS7 lysate, probe aLAP1, primary screen, cell lysate, small-molecule microarray (AID 1124); conditions: probe aLAP1, fluorescence, higher = more signal;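 also: lysate comes from COS7 cells expressing LAP1 and is applied at 0.3 µg/mL; score merges spot fluorescence near 667 nm with signal-to-noise over triplicate slides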
Sam68 (KHDRBS1) = experiment: Sam68 small-molecule binders, primary screen, biochemical, small-molecule microarray, 635 nm fluorescence (AID 1125); conditions: small-molecule microarray binding, higher = more signal;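 also: score merges 667 nm channel intensity with signal to noise over triplicate slides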
[7] = tested on: Chordin-like protein 2 (CHRDL2); experiment: CHRDL2 small-molecule binders, primary screen, biochemical, small-molecule microarray, 635 nm fluorescence (AID 1126); conditions: small-molecule microarray binding, fluorescence 635 nm; higher = more signal;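 also: printed compound slides probed with Chrdl2 protein at 4 µg/mL for 1 h at 4 C; score merges 667 nm emission intensity with signal to noise over three replicate slides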
[8] = target: Concanavalin-A (Canavalia ensiformis) (UniProt P02866); experiment: ConA small-molecule binders, primary screen, artefact control for SMM control protein annotation, biochemical, small-molecule microarray, Alexa647 label, 635 nm (AID 1127); conditions: ConA-A647 binding fluorescence, higher = more signal;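 also: z combines 667 nm emission intensity with signal-to-noise across three replicate slides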
Chain of Concanavalin-A (Canavalia ensiformis) (P02866 whole entry, looked up): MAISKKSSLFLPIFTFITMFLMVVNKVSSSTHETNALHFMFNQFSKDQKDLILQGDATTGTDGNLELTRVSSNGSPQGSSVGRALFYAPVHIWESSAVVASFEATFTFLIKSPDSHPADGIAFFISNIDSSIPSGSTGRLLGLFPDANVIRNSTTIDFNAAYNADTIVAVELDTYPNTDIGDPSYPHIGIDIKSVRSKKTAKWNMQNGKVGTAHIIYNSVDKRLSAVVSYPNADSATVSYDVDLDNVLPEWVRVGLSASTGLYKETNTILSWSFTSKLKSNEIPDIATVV

[9] = anti-His antibody binders, primary screen, artefact control for SMM control protein annotation, biochemical, small-molecule microarray, 635 nm fluorescence (AID 1128); conditions: anti-His Alexa647 antibody binding, higher = more signal;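 also: score merges feature fluorescence with signal-to-noise for each printed compound spot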
[10] = tested on: Human papillomavirus type 1a E7 protein (residues 1-88); experiment: HPV1a E7 small-molecule binders, primary screen, biochemical, small-molecule microarray, residues 1-88, 635 nm (AID 1129); conditions: small-molecule microarray binding, fluorescence 635 nm; higher = more signal
[11] = target: Focal adhesion kinase 1 (Homo sapiens) (UniProt Q05397); experiment: small-molecule microarray binders of FAK, primary screen, biochemical, 635/667 nm fluorescence, BSA, DTT (AID 1130); conditions: PTK2 binding, 635 nm fluorescence, higher = more signal;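 also: composite of spot emission at 667 nm and signal to noise over triplicate slides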
Chain of Focal adhesion kinase 1 (Homo sapiens) (Q05397 whole entry, looked up): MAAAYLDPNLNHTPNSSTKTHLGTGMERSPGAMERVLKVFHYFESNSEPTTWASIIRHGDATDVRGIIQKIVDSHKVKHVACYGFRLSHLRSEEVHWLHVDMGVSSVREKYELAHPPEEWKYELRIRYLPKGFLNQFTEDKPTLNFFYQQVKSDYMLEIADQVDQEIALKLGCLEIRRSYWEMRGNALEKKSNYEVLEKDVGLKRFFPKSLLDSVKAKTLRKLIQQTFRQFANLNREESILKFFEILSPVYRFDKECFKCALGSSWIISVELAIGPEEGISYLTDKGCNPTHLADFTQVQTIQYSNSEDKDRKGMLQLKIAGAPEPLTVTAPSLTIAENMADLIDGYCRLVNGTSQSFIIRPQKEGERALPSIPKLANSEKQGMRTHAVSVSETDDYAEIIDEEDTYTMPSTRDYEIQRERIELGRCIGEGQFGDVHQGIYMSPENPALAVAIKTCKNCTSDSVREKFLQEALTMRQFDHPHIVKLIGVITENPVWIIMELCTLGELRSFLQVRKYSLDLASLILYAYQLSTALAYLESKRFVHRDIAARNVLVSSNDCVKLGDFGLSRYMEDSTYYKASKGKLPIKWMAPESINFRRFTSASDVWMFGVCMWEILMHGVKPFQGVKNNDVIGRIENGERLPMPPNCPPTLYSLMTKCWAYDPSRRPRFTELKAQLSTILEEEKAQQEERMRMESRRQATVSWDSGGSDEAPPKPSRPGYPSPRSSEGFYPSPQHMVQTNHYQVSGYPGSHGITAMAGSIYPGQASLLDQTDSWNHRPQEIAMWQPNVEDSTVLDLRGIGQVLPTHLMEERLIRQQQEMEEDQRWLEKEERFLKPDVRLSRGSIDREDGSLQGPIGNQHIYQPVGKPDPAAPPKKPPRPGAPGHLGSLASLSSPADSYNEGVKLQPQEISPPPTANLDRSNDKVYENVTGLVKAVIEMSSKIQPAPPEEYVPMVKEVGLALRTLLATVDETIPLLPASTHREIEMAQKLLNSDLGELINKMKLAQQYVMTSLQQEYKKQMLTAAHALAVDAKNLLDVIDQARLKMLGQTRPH

[12] = tested on: Fibrinogen (Alexa647-labelled); experiment: fibrinogen binders on compound microarrays, profiling panel, artefact control for SMM control-protein annotation, biochemical, small-molecule microarray, 635/667 nm fluorescence (AID 1131); conditions: fibrinogen-A647 binding fluorescence, higher = more signal;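 also: z-score merges 667 nm fluorescence with per-spot signal-to-noise over triplicate slides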
[13] = target: Follistatin (Homo sapiens) (UniProt P19883); experiment: follistatin binders on small-molecule microarrays, primary screen, biochemical, small-molecule microarray, 635/667 nm fluorescence (AID 1132); conditions: FST binding, 635 nm fluorescence, higher = more signal
Chain of Follistatin (Homo sapiens) (P19883 whole entry, looked up): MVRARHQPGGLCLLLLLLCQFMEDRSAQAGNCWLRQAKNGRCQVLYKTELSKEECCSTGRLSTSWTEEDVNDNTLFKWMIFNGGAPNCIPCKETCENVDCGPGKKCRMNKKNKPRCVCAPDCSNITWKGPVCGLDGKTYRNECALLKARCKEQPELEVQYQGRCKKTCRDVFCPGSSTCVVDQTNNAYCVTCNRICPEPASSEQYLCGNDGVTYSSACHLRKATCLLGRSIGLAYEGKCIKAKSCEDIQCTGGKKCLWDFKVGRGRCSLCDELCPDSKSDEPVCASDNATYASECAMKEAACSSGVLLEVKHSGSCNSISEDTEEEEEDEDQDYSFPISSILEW

[14] = target: Fibroblast growth factor 2 (Homo sapiens) (UniProt P09038); experiment: FGF2 binders on small-molecule microarrays, primary screen, biochemical, small-molecule microarray, 635/667 nm fluorescence (AID 1133); conditions: small-molecule microarray binding, FGF2, fluorescence 635/667; higher = more signal
Chain of Fibroblast growth factor 2 (Homo sapiens) (P09038 whole entry, looked up): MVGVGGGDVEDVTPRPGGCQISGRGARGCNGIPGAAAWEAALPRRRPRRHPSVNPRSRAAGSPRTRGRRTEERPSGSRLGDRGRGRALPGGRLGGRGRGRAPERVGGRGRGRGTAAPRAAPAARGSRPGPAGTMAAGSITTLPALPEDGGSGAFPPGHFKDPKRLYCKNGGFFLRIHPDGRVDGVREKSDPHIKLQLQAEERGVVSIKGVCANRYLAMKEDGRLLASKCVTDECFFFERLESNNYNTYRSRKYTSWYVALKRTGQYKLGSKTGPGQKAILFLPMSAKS

[15] = mitochondrial membrane potential change in A549 cells, profiling panel, cell-based, JC-1 fluorescence, basal, 24 h, 100 nL (AID 1138); conditions: higher = more signal;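 also: A549 lung adenocarcinoma cells under basal conditions with no added stimulus; test concentration not given here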
Lefty1 = Lefty1 binders on small-molecule microarrays, primary screen, biochemical, small-molecule microarray, 635/667 nm fluorescence (AID 1139); conditions: small-molecule microarray binding, fluorescence 635/667; higher = more signal
[16] = tested on: wheat germ agglutinin (Triticum aestivum), Alexa647-labelled; experiment: wheat germ agglutinin binders on compound microarrays, profiling panel, artefact control for SMM control-protein annotation, biochemical, small-molecule microarray, 635/667 nm fluorescence (AID 1140); conditions: WGA-A647 binding, 635 nm fluorescence, higher = more signal;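 also: score merges 667 nm feature emission with signal to noise over triplicate slides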
[17] = target: Luciferin 4-monooxygenase (Photinus pyralis) (UniProt P08659); experiment: firefly luciferase enzyme inhibitors, primary screen, biochemical, luminescence, purified enzyme, 2006 set (AID 1141); conditions: SteadyGlo luminescence, 30 min, higher = more signal, called active from +8 up or from −8 down;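 also: cell-free assay with purified firefly luciferase at 100 ng per well in PBS; test concentration not given here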
Chain of Luciferin 4-monooxygenase (Photinus pyralis) (P08659 whole entry, looked up): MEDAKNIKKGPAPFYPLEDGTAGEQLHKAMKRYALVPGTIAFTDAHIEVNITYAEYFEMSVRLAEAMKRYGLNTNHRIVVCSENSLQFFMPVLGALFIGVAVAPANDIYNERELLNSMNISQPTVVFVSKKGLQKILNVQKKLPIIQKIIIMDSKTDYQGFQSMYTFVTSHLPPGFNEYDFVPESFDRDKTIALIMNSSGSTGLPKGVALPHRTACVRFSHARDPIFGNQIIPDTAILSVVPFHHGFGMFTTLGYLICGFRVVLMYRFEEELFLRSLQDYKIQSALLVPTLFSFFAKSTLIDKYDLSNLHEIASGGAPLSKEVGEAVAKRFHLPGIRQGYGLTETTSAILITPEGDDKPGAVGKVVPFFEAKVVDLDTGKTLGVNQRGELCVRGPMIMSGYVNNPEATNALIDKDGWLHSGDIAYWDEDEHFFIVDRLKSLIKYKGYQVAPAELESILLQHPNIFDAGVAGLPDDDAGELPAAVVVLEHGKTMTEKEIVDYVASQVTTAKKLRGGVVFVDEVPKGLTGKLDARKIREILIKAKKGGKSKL

SMILES | composite z-score (Albumin (Bos taurus)) | composite Z-score [1] | composite z-score [2] | composite z-score [3] | composite z-score [4] | composite z-score [5] | composite z-score [6] | composite z-score (Sam68 (KHDRBS1)) | composite z-score [7] | composite z-score [8] | composite z-score [9] | composite z-score [10] | composite z-score [11] | composite z-score [12] | composite z-score [13] | composite z-score [14] | z-score [15] | composite z-score (Lefty1) | composite z-score [16] | z-score [17]
COC(=O)[C@H](C)NC(=O)CCC1CC(OC(=O)NCc2cccc3ccccc23)CC2(CCCC(COC(=O)NCCOc3ccccc3)O2)O1 (stereo not given in full) | 0.445 | -0.0662 (inactive) | -0.0694 | -0.161 | 0.295 | 1.17 | 0.106 | 1.23 | -0.254 | 1.09 | 0.334 | 1.12 | 0.549 | 0.793 | 0.145 | -0.142 | -0.333 | 0.318 | 0.502 | 1.32 (inactive)
C=CC[C@@H]1C=C[C@H](ON=C(C)CCN2CCCc3nc(C)c(C)cc32)[C@@H](CO)O1 | -0.858 | 2.94 (inactive) | 0.712 | 0.276 | -0.1 | 0.735 | 0.629 | 1.32 | 1.3 | -0.12 | 0.229 | 0.736 | 0.817 | -0.355 | 1.25 | 1 | 0.289 | 1.16 | -0.205 | 0.949 (inactive)
CC(=O)OC[C@H]1O[C@H](CCON=C(C)CCN2CCCc3nc(C)c(C)cc32)C=C[C@@H]1OC(C)=O | 0.159 | -0.01 (inactive) | 0.121 | -0.0482 | 0.416 | 0.214 | 0.926 | 1.29 | 0.662 | 0.672 | 1.22 | 1.14 | 0.835 | 0.441 | 1.15 | 0.664 | -0.349 | 0.997 | 0.0722 | 0.591 (inactive)
CCOC(=O)[C@H](CC(C)C)NC(=O)CCC1CC(OC(=O)NCCc2ccc(F)cc2)CC2(CCCC(COC(=O)NCCOC)O2)O1 (stereo not given in full) | 0.502 | 0.795 (inactive) | -0.0573 | -0.171 | 0.0663 | 0.5 | 0.417 | 1.29 | 0.515 | 0.646 | 0.917 | 1.04 | 0.318 | 0.416 | 0.839 | 1.18 | -0.382 | 0.955 | 0.829 | 0.958 (inactive)
Cc1ccc(S(=O)(=O)N[C@@H]2COC(=O)CC=C[C@@H](C)[C@H](NS(=O)(=O)c3ccc(C)cc3)COC(=O)[C@H](C)NC(=O)CC=C[C@H]2C)cc1 | -0.953 | -0.211 (inactive) | -0.0647 | -0.0808 | -0.548 | -1.18 | -0.108 | -1.17 | 0.835 | -1.46 | -0.563 | -0.676 | -0.1 | -0.111 | 0.72 | 0.499 | 0.73 | 0.61 | 0.0658 | -0.743 (inactive)
CC(C)[C@@H](OCc1ccccc1)[C@H](C)C=NOC[C@@H](O)[C@H]1O[C@@H]2OC(C)(C)O[C@@H]2[C@H]1O | 0.0762 | 0.528 (inactive) | -0.0014 | -0.147 | -0.0043 | 0.223 | 0.614 | 0.574 | 0.314 | 1.07 | 2.33 | 0.387 | 0.137 | 0.941 | 0.214 | 0.635 | -0.958 | 0.768 | 0.234 | -0.587 (inactive)
CC(C)[C@@H](OCc1ccccc1)[C@H](C)C=NO[C@H](C)c1cn([C@@H]2COC[C@H]2O)nn1 | 0.378 | -0.0641 (inactive) | 0.307 | -0.156 | -0.133 | 0.811 | 0.388 | 1.3 | 0.0507 | 0.584 | 0.0202 | 0.693 | 0.279 | 0.0524 | 0.229 | 0.422 | -0.245 | 0.957 | -0.0886 | 1.06 (inactive)
C[C@@H]1CC[C@H]2C(=O)O[C@@H](CN=[N+]=[N-])CN2[C@H]1c1ccc(Br)cc1 | 0.677 | -0.283 (inactive) | -0.0343 | -0.0287 | 0.236 | 1.02 | 0.373 | 1.12 | 0.526 | 1.07 | 2.89 | 1.15 | 0.694 | 0.952 | 0.515 | 0.376 | 0.285 | 0.506 | 0.829 | -1.59 (inactive)
COc1ccc(COC(=O)NN=C2C[C@@H](O)[C@@H](O)[C@@H]3[C@@H]4C(=O)N(C[C@@H]5CCCO5)C(=O)[C@@H]4CC[C@@H]23)cc1 | 0.0566 | 0.58 (inactive) | -0.128 | -0.0832 | 0.234 | 0.727 | 0.824 | 0.78 | 0.508 | 0.327 | 0.365 | 0.275 | -0.2 | 0.953 | 0.0253 | 0.104 | 0.883 | 0.0359 | 0.627 | 0.181 (inactive)
CC1(C)O[C@H]2OC([C@H](O)CON3C(=O)c4ccccc4C3=O)[C@H](O)[C@H]2O1 (stereo not given in full) | 0.107 | -0.282 (inactive) | -0.135 | 0.117 | 0.341 | -0.378 | -0.0948 | 0.29 | 0.0988 | -0.371 | 0.547 | -0.103 | 0.433 | 0.12 | 0.0275 | 0.495 | -0.487 | 0.291 | 0.561 | -0.317 (inactive)
COC(=O)[C@@H]1CC[C@H](C)[C@@H](c2ccc(Br)cc2)N1C(=O)C(F)(F)F | -0.591 | -0.225 (inactive) | -0.232 | -0.1 | -0.292 | 0.23 | 0.0015 | -0.412 | -0.183 | -0.317 | -0.0497 | -1.42 | -0.0957 | -0.0695 | -0.202 | -0.0514 | 0.0789 | -0.125 | -0.321 | -0.1 (inactive)
